# Compounds with a hit are over-represented: about 19% of the library has one in this group of screens.
# IL-1B inflam inh – qHTS for Inhibitors of Inflammasome Signaling: IL-1-beta AlphaLISA Primary Screen | activity change, % at 57.5 µM | AID 743279, 2014 | hit rate 4.7% among 360,000 | THP-1 LPS/ATP IL-1B secretion, AlphaLISA, 16 h; hits give low values; in the data active = activity change below about -50%; inconclusive = mostly about -30% to -49%; also: % is scaled to controls: 0 for no effect and ±100 for the full control effect
#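 THP-1 cells pretreated 1 hr with compounds (up to 57.5 uM final), then stimulated with LPS (250 ng/mL final) plus ATP (1.25 mM final); secreted IL-1B measured by AlphaLISA after 16 hr, decreased signal indicating inhibition.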
# TDP1 cell noCPT – qHTS for Inhibitors of human tyrosyl-DNA phosphodiesterase 1 (TDP1): qHTS in cells in absence of CPT; DT40 Tdp1-/- hTDP1 cells, no CPT, ATP luminescence, 48 h; Potency, µM (series often up to 46.2 µM), for the others: at the top dose activity change, negative = growth inhibition, hits mostly inhibitors; hit rate 15% among 420,000; AID 686978, 2013; also: potency is read from the fitted curve at half-maximal effect; % is scaled to controls: 0 for no effect and ±100 for the full control effect; nearly all actives have a fitted effect of over 55% in size
#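 No-CPT arm: Tdp1-/-;hTDP1 DT40 cells (400/well) plus compounds, incubated ≥48 hr at 37 °C. Readout CellTiter-Glo luminescence.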
# ASM inhibitor – Inhibitors of Secretory Acid Sphingomyelinase (S-ASM): qHTS; Sphingomyelin phosphodiesterase (Homo sapiens), P17405; placental ASM, HMU-PC fluorogenic substrate, 60 min; Potency, µM (top dose mostly 57.5 µM), for inactives: at the top dose activity change, negative = inhibition, actives largely listed as inhibitors; hit rate 0.006% among 340,000; AID 504937, 2011; also: potency is read from the fitted curve at half-maximal effect
# Target sequence (P17405 47-631 limits assumed): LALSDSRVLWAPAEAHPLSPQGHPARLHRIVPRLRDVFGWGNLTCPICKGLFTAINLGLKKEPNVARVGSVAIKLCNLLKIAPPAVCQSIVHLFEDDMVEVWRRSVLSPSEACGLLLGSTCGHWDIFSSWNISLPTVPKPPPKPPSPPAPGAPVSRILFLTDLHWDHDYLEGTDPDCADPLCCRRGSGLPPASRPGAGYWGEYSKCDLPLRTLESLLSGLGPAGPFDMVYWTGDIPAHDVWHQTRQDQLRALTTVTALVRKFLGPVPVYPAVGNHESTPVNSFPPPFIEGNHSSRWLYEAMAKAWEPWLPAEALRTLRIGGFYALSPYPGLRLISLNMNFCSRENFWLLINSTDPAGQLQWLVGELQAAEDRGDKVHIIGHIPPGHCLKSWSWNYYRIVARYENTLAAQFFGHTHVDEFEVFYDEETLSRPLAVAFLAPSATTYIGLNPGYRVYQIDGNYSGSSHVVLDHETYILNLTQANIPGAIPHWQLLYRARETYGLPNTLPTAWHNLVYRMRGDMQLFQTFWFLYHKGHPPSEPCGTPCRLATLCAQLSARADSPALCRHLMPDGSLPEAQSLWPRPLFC
#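 Fluorogenic HMU-PC substrate (9 uM final) is turned over by placental ASM in 60 min at 37 C after a 10 min compound preincubation. Reaction ended by alkaline stop (pH 10), with fluorescence read at 386/447 nm.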
# HepG2 viability – qHTS for Inhibitors of TGF-b: Cytotox Counterscreen | HepG2 CAGA-GFP viability, ATP luminescence, 18 h | Potency, µM (highest dose often 46.1 µM), for the others: top-dose activity change, negative = cytotoxicity, actives largely listed as cytotoxic | hit rate 0.76% among 410,000 | AID 588856, 2011; also: potency is read from the fitted curve at half-maximal effect
#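 HepG2 CAGA-GFP cells (1000/well, DMEM with 1% FBS) received compound, then TGF-beta at 500 pg/mL final, and were incubated 18 hours at 37 degrees C. Viability was read by CellTiter-Glo luminescence. Media-only wells were set as complete cell-killing and DMSO as no toxicity.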
# TGFb SMAD3 inh – qHTS for Inhibitors of TGF-b. HepG2 CAGA-GFP TGF-b/SMAD3 reporter, GFP fluorescence, 18 h; TGF-beta stimulated, 500 pg/mL final. Potency, µM (titrated, usually from 46.1 µM), inactives show top-dose activity, negative = inhibition, actives largely listed as inhibitors. hit rate 1.2% among 410,000; also: potency is read from the fitted curve at half-maximal effect; % is scaled to controls: 0 for no effect and ±100 for the full control effect; nearly all actives have a fitted effect of over 65% in size
#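 Cell-based qHTS in HEPG2 carrying a CAGA-GFP Smad reporter; compounds added before 500 pg/mL final TGF-beta, 18 h incubation at 37 degrees C, GFP fluorescence quantified per cell by imaging cytometry.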
# DT40 TDP1 CPT – qHTS for Inhibitors of human tyrosyl-DNA phosphodiesterase 1 (TDP1): qHTS in cells in presence of CPT; chicken DT40 Tdp1-/-;hTDP1 cells + 20 nM CPT, ATP luminescence, 48 h; hit rate 12% among 420,000; AID 686979, 2013; Potency, µM (doses to about 46.2 µM), for the others: top-dose activity change, negative = growth inhibition, most hits filed as inhibitors; also: potency is read from the fitted curve at half-maximal effect; % is scaled to controls: 0 for no effect and ±100 for the full control effect; nearly all actives have a fitted effect of over 55% in size
#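 Chicken DT40 Tdp1-/- cells stably complemented with human TDP1 were seeded at 400 cells/well in medium containing 20 nM camptothecin, exposed to pin-transferred compounds, and grown at 37 °C for at least 48 hr. Viability was read as ATP luminescence.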
# * = called active by the depositor; u = inconclusive; x = not tested or not shown; [ ] = remark or other dose. Unless noted, calls follow the shape of the dose curve; as a rule, active = well fitted curve in the direction sought with a large enough effect; inconclusive = small, poorly fitted or top-dose-only effect, or another doubt; inactive = no such curve, though single readings can be large; an effect the other way counts as inactive or inconclusive.
SMILES,IL-1B inflam inh,TDP1 cell noCPT,ASM inhibitor,HepG2 viability,TGFb SMAD3 inh,DT40 TDP1 CPT
Cc1ccc(C)c(S(=O)(=O)N2CCCN(C)CC2)c1,0.8,-7.3%,3.4%,-6.8%,-1.0%,-16.3%
Cn1cnc2c(N/N=C/c3cccs3)ncnc21,-91.1*,u,1.5%,-5.1%,-18.5%,u
NNC(=O)CSc1cccc2cccnc12,-26.9,3.1%,3.2%,-12.9%,4.9%,4.5%
CCOC(=O)c1cc(-c2cccc([N+](=O)[O-])c2)nc2[nH]c(=O)[nH]c(=O)c12,-25.0,23.1µM*,-5.1%,-46.2%,-16.5%,-17.8%
COc1ccc(Cn2c(=O)c3[nH]cnc3n(-c3ccc(C)cc3)c2=O)cc1,-13.7,u,6.7%,-18.7%,-12.6%,u
COc1ccccc1CNc1nc(Oc2cccc(F)c2)c2sccc2n1,-21.5,u,x,-4.5%,-12.4%,u
CCc1nc2c(OCc3ccc(C#N)cc3)cccn2c1N(C)C(=O)c1ccco1,-2.2,-21.2%,x,2.7%,5.7%,0.9%
CCC(C)[C@H](N)C(=O)N[C@H]1CCC2C3CC=C4C[C@@H](O)CC[C@]4(C)C3CC[C@@]21C (some centres not stated),-111.1*,u,x,15.8µM*,u,u
COc1ccc(NC(=O)c2ccc(Br)o2)cc1,-9.3,u,5.2%,-26.0%,u,u
Cc1ccc(S(=O)(=O)Cc2nc(-c3ccc(C(=O)NCc4ccccc4)cc3)oc2C)cc1,x,u,x,-40.8%,u,u
O=C1/C(=C/c2ccncc2)CCC/C1=C\c1ccncc1,u,0.82µM*,1.4%,12.6µM*,3.16µM*,2.06µM*
Cc1ccc(S(=O)(=O)N2CCN=C2SCc2ccccc2)cc1,-0.8,11.8%,-1.5%,-3.7%,-3.7%,-13.2%
CCOC(=O)c1c(NC(C)=O)sc2c(OCC(O)CN(CC)CC)c(Br)ccc12 (configuration not stated),u,20.6µM*,-8.5%,-26.9%,-15.5%,u
C[C@H]1CN([C@@H](C)CO)S(=O)(=O)c2ccc(Br)cc2O[C@@H]1CN(C)C(=O)CCN1CCCCC1,-7.6,5.6%,x,-71.0%,u,-13.1%
CC(C)=CCN1CCN(Cc2ccc(C#CC(C)(C)O)s2)CC1CCO (configuration not stated),-17.7,2.2%,8.3%,3.8%,2.8%,-5.4%
CC(C)c1ccc(-c2nn(-c3ccccc3)cc2C2C(C#N)=C(N)OC3=C2C(=O)CC(C)(C)C3)cc1 (configuration not stated),-29.2,18.4µM*,-8.3%,-31.9%,u,u
Cc1ccc(-c2nnc(Nc3ccc(CC(N)=O)cc3)c3ccccc23)cc1S(N)(=O)=O,31.7,10.5%,-2.4%,-33.4%,u,-0.9%
Cc1ccc(OCC(=O)N/N=C/C=C/c2ccco2)c(Br)c1,0.2,u,-9.7%,-7.7%,-13.3%,18.4µM*
CCOc1ccc(NC(=O)CN2C(=O)NC(C)(c3ccc(OC(F)F)cc3)C2=O)cc1 (configuration not stated),-67.1*,23.1µM*,4.0%,1.1%,-1.5%,18.4µM*
CN(C(=O)c1ccc(C#N)cc1)c1nnc(-c2cnccn2)s1,-6.8,13.4%,0.2%,33.2%,2.7%,7.0%
Cc1cc(C(=O)C(C)Sc2cccc[n+]2[O-])c(C)n1-c1ccc(Cl)cc1 (configuration not stated),-101.0*,2.91µM*,-4.3%,4.8%,16.6%,2.91µM*
O=C(CN1CCOCC1)N/N=C/c1ccco1,-12.5,-6.1%,-2.3%,0.0%,-10.1%,-4.3%
COCCCNc1oc(-c2ccc(COc3ccccc3C)o2)nc1C#N,x,u,x,-40.8%,0.9%,u
CCSc1nnc(NC(=O)[C@@H](NC(=O)c2ccc(C(C)(C)C)cc2)C(C)C)s1,26.8,20.6µM*,-3.0%,-0.3%,u,25.9µM*
Cc1ccc(C)c(NC(NC(=O)c2cccnc2)C(Cl)(Cl)Cl)c1 (configuration not stated),11.7,25.9µM*,-1.2%,-31.2%,-17.6%,23.1µM*
SMILES,IL-1B inflam inh,TDP1 cell noCPT,ASM inhibitor,HepG2 viability,TGFb SMAD3 inh,DT40 TDP1 CPT
Cc1ccc2c(c1)c1c(n2CC(O)Cn2c(C)nc3ccccc32)/C(=N\O)CCC1 (configuration not stated),-3.2,23.1µM*,u,-96.5%,u,23.1µM*
O=C(NCCc1csc(-c2ccc(C(F)(F)F)cc2)n1)c1cccs1,-28.8,18.4µM*,-11.5%,-23.0%,7.4%,u
Cc1ccc(-c2nc3c4ccccc4[nH]c(=O)n3n2)cc1,x,u,x,-3.9%,3.5%,u
COc1ccc(OC)c(N=C2C(=O)Nc3ccccc32)c1,9.2,-0.6%,1.8%,1.3%,-22.4%,-5.8%
Cc1ccc(Nc2nc3nonc3nc2Nc2cccc(C(F)(F)F)c2)cc1Cl,x,0.461µM*,x,-50.7%,u,0.517µM*
Cc1nn2c(=O)cc(COC(=O)c3ccccc3NC(=O)C(C)C)nc2s1,x,11.6µM*,x,-2.0%,-0.1%,u
COc1ccccc1N1CCN(C(=O)c2cccc(Oc3ccccc3)c2)CC1,21.8,-15.0%,-1.4%,-24.6%,u,-29.7%
CC(C)=NOc1cc(NC(=O)CCl)cc([N+](=O)[O-])c1,-100.5*,4.11µM*,-1.5%,-79.2%,6.31µM*,3.66µM*
CC(=O)/C(=C\Nc1ccc(OCc2ccccc2)cc1)c1ccccc1,-5.8,29.1µM*,-7.9%,0.5%,7.9%,18.4µM*
CCOC(=O)c1c(-c2ccccc2)oc2ccc(N(C(C)=O)S(=O)(=O)c3ccc(CC)cc3)cc12,x,5.8µM*,x,-8.6%,-4.9%,16.4µM*
O=C(COC(=O)/C=C/c1cccs1)Nc1nc(-c2ccccc2)cs1,-12.6,13µM*,-0.6%,-39.0%,-18.6%,16.4µM*
O=C(CCNc1cc(Cl)cc(Cl)c1)c1ccco1,18.1,13µM*,-7.6%,-24.0%,2.8%,13µM*
Cc1ccc(N2C(=O)CS(=O)C(c3ccccc3)C2=O)cc1C (configuration not stated),-9.5,14.6µM*,-0.6%,-35.0%,-6.5%,u
CN(C)CCSc1nnc2sc3ccccc3n12,15.0,-22.6%,1.6%,-3.4%,2.4%,-8.2%

# From PubChem
